Test results from ChEMBL document CHEMBL3433997, “St. Jude Leishmania screening dataset” (2016).

Legend:
Format in all cases: functional
[1] = target: Solute carrier family 2, facilitated glucose transporter member 1 (Homo sapiens) (UniProt P11166); experiment: ST_JUDE_LEISH: Cytotoxicity at 2uM final concentration against transgenic Leishmania Mexicana promastigotes LmGLUT1 that are glucose transport deficient and complemented with the human glucose transporter GLUT1. Activity is measured by DNA content using SYBR green in vitro
[2] = target: Hexose transporter 1 (Plasmodium falciparum) (UniProt O97467); experiment: ST_JUDE_LEISH: Cytotoxicity at 2uM final concentration against transgenic Leishmania Mexicana promastigotes LmPfHT that are glucose transport deficient and complemented with the Plasmodium falciparum hexose transporter. Activity is measured by DNA content using SYBR green in vitro
[3] = target: Glucose transporter (Leishmania mexicana) (UniProt O61059); experiment: ST_JUDE_LEISH: Cytotoxicity at 2uM final concentration against transgenic Leishmania Mexicana promastigotes LmGT2 that are glucose transport deficient and complemented with the L. Mexicana glucose transporter 2. Activity is measured by DNA content using SYBR green in vitro

Chain of Solute carrier family 2, facilitated glucose transporter member 1 (Homo sapiens) (P11166 whole entry): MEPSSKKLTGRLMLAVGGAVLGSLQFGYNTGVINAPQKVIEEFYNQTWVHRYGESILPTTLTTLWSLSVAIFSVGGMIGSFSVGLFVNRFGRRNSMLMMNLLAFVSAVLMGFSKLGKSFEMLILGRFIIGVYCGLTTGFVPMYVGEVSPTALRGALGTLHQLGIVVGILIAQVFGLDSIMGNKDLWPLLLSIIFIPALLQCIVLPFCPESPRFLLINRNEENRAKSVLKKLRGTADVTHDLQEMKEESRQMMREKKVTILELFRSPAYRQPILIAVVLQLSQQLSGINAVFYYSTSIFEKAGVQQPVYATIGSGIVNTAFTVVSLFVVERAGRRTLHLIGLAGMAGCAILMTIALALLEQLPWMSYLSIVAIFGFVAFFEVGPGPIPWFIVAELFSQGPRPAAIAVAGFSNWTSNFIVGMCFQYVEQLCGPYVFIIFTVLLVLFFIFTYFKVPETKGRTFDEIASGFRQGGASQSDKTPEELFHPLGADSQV

SMILES	inhibition [1] [%]	inhibition [2] [%]	inhibition [3] [%]
CC(OC(=O)c1ccc(C(=O)NCC2CC2)cc1)C(C)(C)C (configuration not stated)	4.1	3.44	-0.96
COc1cc2c(cc1OCCN1CCC(N3CCCCC3)CC1)N(C(=O)/C=C/c1ccccc1Cl)CC2	0.24	1.79	1.83
COC(=O)[C@@H](NC(=O)[C@H](CC(C)C)Nc1ccc(C#N)c2ccccc12)c1ccc(O)cc1	1.02	0.76	-2.23
COc1cc2c(cc1OC)CC(NCCCCCCNCCc1ccc(Cl)cc1)CC2 (configuration not stated)	0.92	-1.16	0.76
CCc1cn(C)c2c(N3CCCC3=O)cc(C(=O)N[C@@H](Cc3ccccc3)[C@H](O)CNC3CCCCC3)cc12	10.2	11	11.5
O=C(Nc1nc(-c2cc(F)ccc2F)cs1)c1cncc(Br)c1	4.6	1.79	1.42
CN(C)CCC(O)(c1ccc(Br)cc1)c1cccnc1 (configuration not stated)	3.13	2.98	0.51
OC(CNCc1ccccc1Oc1ccccc1)c1cccc(C(F)(F)F)c1 (configuration not stated)	3.95	2.2	0.07
Cc1ccc(Nc2nccc(Nc3ccc4c(C)n[nH]c4c3)n2)cc1F	3.22	4.19	1.7
COc1ccc(-c2cnc3ccc(N4CCCC4)nn23)cc1OC	0.89	0.65	2.83
O=C(Nc1ccc(F)c([N+](=O)[O-])c1)Nc1cc(C(F)(F)F)ccc1Cl	0.18	7.68	1.2
NC(=O)NC(=O)C=Cc1ccco1	0.54	1.9	1.91
COc1cccc2cc(C(=O)N[C@@H](CC(C)C)C(=O)N[C@H](/C=N/NC(=O)N3CCN(C)CC3)CCc3ccccc3)oc12	9.32	11.9	8.39
CC(C)Oc1cc2c(cc1NS(=O)(=O)c1ccc(-c3ccc(Cl)cc3)cc1)CCN(C)CC2	2.55	7.31	4.31
COc1cccc2cc(C(=O)N[C@@H](CC(C)C)C(=O)Nc3cc(F)ccc3Br)oc12	1.51	0.34	0.22
CCOC(=O)Cn1ccc2c(NCc3ccccc3)nc(C)nc21	0.48	1.38	2.53
COc1ccc2[nH]c(C)cc(=NN=Cc3ccccc3)c2c1	-2.87	0.32	-0.26

SMILES	inhibition [1] [%]	inhibition [2] [%]	inhibition [3] [%]
COc1ccc2nccc([C@@H](O)CN3CCC(NCc4ccc5cccc(O)c5n4)CC3)c2n1	5.63	11.5	0.77
O=C(OCc1ccccc1)N1CCc2c([nH]c3ccccc23)C1CCC(F)(F)F (configuration not stated)	3.72	2.6	0.12
Cn1cc(CCNc2ccnc(N3CCC(c4ncc[nH]4)CC3)n2)c2ccccc21	-2.77	-1.57	-2.28
CN1CCC(NCc2ccc(-c3cccc(S(=O)(=O)NCCc4ccccn4)c3)cc2)CC1	0.27	-0.63	1.83
COc1ccc(-c2nc(NC(=O)COc3ccc(C(C)=O)cc3)sc2C)cc1	2.62	2.48	2.69
COc1cc(N)c(Cl)cc1C(=O)NCC1CCN(c2nc(C)cc(C)n2)CC1	1.37	0.61	-0.76
CC(CN1CCN(C)CC1)C(=O)Nc1cccc(-c2ccc(-c3nc4ccccc4[nH]3)s2)c1 (configuration not stated)	-1.1	-1.46	-3.97
CC(C)CCN1CCCN(Cc2cccc(C(=O)Nc3ccc(C(C)(C)C)cc3)c2)CC1	3.18	0.18	2.78
COc1ccc(-c2nc(-c3ccc([N+](=O)[O-])cc3)no2)cc1OC	1.91	2.39	1.76
CC(C)(C)c1ccc(CN(C[C@@H](O)CNS(=O)(=O)c2cc(Cl)cc(Cl)c2)C(C)(C)C)cc1	0.82	0.36	-0.02
Cc1ccc(-n2c(=O)c3cccnc3n2CC(=O)Nc2cccc(C)c2C)cc1	8.07	5.98	7.74
Cc1ccc2nc(C)cc(N/N=C/c3ccccc3[N+](=O)[O-])c2c1	10.8	6.78	7.96
CCN(CC)CCN(Cc1ccc(-c2ccc(C(F)(F)F)cc2)cc1)C(=O)Cn1c(CCc2ccc(F)cc2)nc(=O)c2ccccc21	2.98	2.96	3.33
NCc1ccc(-c2cccc(CNC3CCN(Cc4ccccc4)CC3)c2)cc1	5.2	5.95	3.72
O=C(c1ccco1)c1cn(CCOc2ccccc2)c2ccccc12	1.36	1.5	-0.07
CO/C(=C\C=C\c1cc2cc(Cl)c(Cl)cc2[nH]1)C(=O)NCCCN1CC(C)N(C)CC1C (configuration not stated)	7.33	5.89	6.63
Cc1cc(C(=O)Nc2ccc3c(c2)CCN3C2CCN(Cc3ccc(O)cc3)C2)no1 (configuration not stated)	4.29	5.39	2.38
